A selection: hits, their analogues and other compounds. The true share with any hit is near 7.3%.
Rab9 prom act – qHTS Assay for Rab9 Promoter Activators | Huh7 Rab9 promoter-luciferase reporter, luminescence, 24 h | Potency, µM (titrated, usually from 9.22 µM), without a hit: at the top dose activation, negative = inhibition, actives largely listed as activators | 320,000 compounds, 2.8% hits; further: % of control where 0% means no effect; nearly all actives have a fitted effect of over 60% in size
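Cell-based reporter: Huh7 stable for Rab9 promoter-driven luciferase, plated in reduced-serum medium with 10% FBS at 1500 cells/well, compound-treated 24 h at 37 °C, luminescence read after 10 min reagent.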
ELG1 genotox – qHTS screen for small molecules that induce genotoxicity in human embryonic kidney (HEK293T) cells expressing luciferase-tagged ELG1; 330,000 compounds, 1.3% hits; HEK293T ELG1-luciferase reporter, luminescence, 16 h; AID 504466, 2011; Potency, µM (top dose mostly 46 µM), without a hit: top-dose activity change, positive = activation, most hits filed as activators; further: % of control where 0% means no effect; nearly all actives have a fitted effect of over 60% in size
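HEK293T cells expressing luciferase-tagged ELG1 were treated with compound or DMSO for 16 hr at 37°C. Luciferase activity was then read after 30 min with ONE-Glo at room temperature; rising signal flags genetic stress.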
KinaseGlo FLuc – Counterscreen for Luciferase (Kinase-Glo TM) Inhibition; Luciferin 4-monooxygenase (Photuris pensylvanica), Q27757; Kinase-Glo luciferase, ATP luminescence, 8 min; Potency, µM (highest dose often 38.3 µM), inactives show at the highest dose activity change, negative = inhibition, usual class: inhibitors; 200,000 compounds, 0.28% hits; further: on the % scale 0 is the no-effect control and ±100 the full control effect; nearly all actives have a fitted effect of over 60% in size
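Substrate mix (final 50 mM imidazole pH 7.2, 50 mM KCl, 7 mM MgCl2, 10 uM ATP, 0.01% Tween 20, 0.05% BSA) plus pin-tool compound, then Kinase-Glo detection mix; 8 min ambient, luminescence read.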
FLuc modulator – qHTS profiling assay for firefly luciferase inhibitor/activator using purifed enzyme and Km concentrations of substrates (counterscreen for miR-21 project); Luciferin 4-monooxygenase (Photinus pyralis), P08659; purified FLuc, Km substrates, luminescence inhibition; Potency, µM (titrated, usually from 57.5 µM), inactives show at the top dose activity change, negative = inhibition, most hits filed as inhibitors; 360,000 compounds, 6.9% hits;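 further: plate controls were vehicle for no effect and reference inhibitor for full effect; nearly all actives have a fitted effect of over 55% in size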
Target sequence (P08659 whole entry, looked up): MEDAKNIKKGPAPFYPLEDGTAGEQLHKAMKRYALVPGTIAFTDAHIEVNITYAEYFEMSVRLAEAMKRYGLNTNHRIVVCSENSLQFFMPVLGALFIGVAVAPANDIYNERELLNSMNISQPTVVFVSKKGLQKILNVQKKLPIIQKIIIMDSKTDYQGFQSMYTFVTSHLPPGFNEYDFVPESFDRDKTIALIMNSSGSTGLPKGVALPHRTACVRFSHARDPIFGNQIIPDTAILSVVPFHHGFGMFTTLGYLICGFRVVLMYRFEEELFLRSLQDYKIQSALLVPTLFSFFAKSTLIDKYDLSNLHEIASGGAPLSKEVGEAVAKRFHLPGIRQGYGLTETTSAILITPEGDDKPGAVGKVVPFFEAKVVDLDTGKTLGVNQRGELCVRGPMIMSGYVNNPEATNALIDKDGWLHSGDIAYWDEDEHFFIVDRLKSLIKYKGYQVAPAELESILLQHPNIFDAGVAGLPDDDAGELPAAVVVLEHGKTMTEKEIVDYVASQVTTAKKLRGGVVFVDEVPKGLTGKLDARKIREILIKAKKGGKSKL
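Biochemical qHTS of compounds, final roughly 60 µM downward over six points, against 10 nM purified firefly luciferase using Km concentrations of substrates (10 uM D-luciferin, 10 uM ATP) in Tris acetate pH 7.5 buffer; luminescence output.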
NPC1 promoter act – qHTS Assay for NPC1 Promoter Activators; Huh7 NPC1 promoter luciferase reporter, 24 h; Potency, µM (series often up to 9.22 µM), for inactives: at the top dose activation, most hits filed as activators; 320,000 compounds, 2.4% hits; AID 485313, 2010; further: % of control where 0% means no effect; nearly all actives have a fitted effect of over 60% in size
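In 1536-well qHTS, Huh7 cells harboring an NPC1 promoter–luciferase construct received compound for 24 h; activation was quantified by luminescence following luciferase reagent addition.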
SMN2 splice enh – qHTS Assay for Enhancers of SMN2 Splice Variant Expression; 210,000 compounds, 2.8% hits; Potency, µM (titrated, usually from 46.1 µM), for inactives: at the top dose activity change, positive = activation, hits mostly activators; HEK293 SMN2-luciferase splicing reporter, luminescence, 30-36 h; AID 1458, 2008; further: % of control where 0% means no effect; nearly all actives have a fitted effect of over 55% in size
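HEK293 cells carry an SMN2 […]–luciferase reporter in which exon 7 inclusion puts luciferase in frame. Cells were plated 10-12 h before compound addition, then incubated 30-36 h at 37C. ONE-Glo luminescence was read; sodium butyrate at 4.5 mM final served as control.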
Starred values were filed as active, the others as inactive; ? = inconclusive; . = no result shown; ! = not confirmed by another sample. The call rests on the fitted dose curve; in most records, active means well fitted curve in the direction sought with a large enough effect; inconclusive means small, poorly fitted or top-dose-only effect, or another doubt; inactive means no such curve, though single readings can be large; an effect the other way counts as inactive or inconclusive. Potency means the concentration at half of the fitted maximal effect.

SMILES | Rab9 prom act | ELG1 genotox | KinaseGlo FLuc | FLuc modulator | NPC1 promoter act | SMN2 splice enh
Cc1cc(/C=N/NC(=O)c2ccccn2)c(C)n1-c1cccc([N+](=O)[O-])c1 | 27% | 8% | -2% | ? | 5% | -5%
Cc1cc(C)cc(NC(=O)c2ccc3nc[nH]c3c2)c1 | 13% | 10% | 1% | 6.7µM* | 11% | -4%
CC(=O)Nc1ccc2nc(SCc3ccccc3)sc2c1 | . | . | . | 13µM* | . | .
N/C(=N\OC(=O)C12CC3CC(CC(C3)C1)C2)c1ccccn1 | 20% | ? | 1% | 7.6µM* | 17% | 23%
O=C(O)Cc1ccc(OCc2ccc(Cl)nc2)cc1 | 1% | -10% | 2% | 15µM* | 9% | -3%
Cc1ccc2scc(N3CCN(c4ccccc4)CC3)c(=O)c2c1 | . | . | . | 17µM* | . | .
Cc1ccccc1Cn1ccc(NC(=O)c2cc3ncc(Br)cn3n2)n1 | -2% | 0% | -1% | 11µM* | -2% | 2%
Cc1cccc(NS(=O)(=O)c2ccc3c(c2)OCC(C(=O)N2CCCC2)O3)c1C (centres undefined) | . | . | . | -10% | . | .
O=c1c2sc3ccccc3c2n(Cc2cccc(F)c2)c(=O)n1CCc1ccccc1 | . | . | . | ? | . | 1%
O=C(Nc1cccnc1)Nc1ccc(Cl)cc1Cl | 3% | 0% | 1% | ? | -3% | 14%
COc1cccc(C(=O)OCC(=O)NCc2ccc3c(c2)OCO3)c1OC | . | 0% | . | . | . | .
Cc1ccc(C(=O)OCC(=O)N2CCc3ccccc32)cc1 | ? | 9% | -6% | 6µM* | ? | -19%
Cc1ccc(-c2nc3n(n2)C(c2ccccc2Cl)C=C(c2ccc(Cl)cc2)N3)cc1 (centres undefined) | . | . | . | -4% | . | -5%
Cc1ccc2sc(NC(=O)c3ccc(N4C(=O)CCC4=O)cc3)nc2c1C | -11% | 1% | -2% | -18% | 0% | -13%
Cc1cccc(C(=O)Nc2cccc(C(=O)N/N=C/c3cccc(C)n3)c2)c1 | 2% | -1% | . | 17µM* | 1% | .
Cc1cc2nc(-c3cccc(NC(=O)COc4ccc(C(C)C)cc4)c3)oc2cc1C | . | . | . | 1.5µM* | . | 12%
CCOc1cc(S(=O)(=O)NCCc2c(C)[nH]c3ccc(C)cc23)ccc1F | . | . | . | -1% | . | .
Cc1ccc(-c2cc(C(=O)Nc3cc(C(=O)O)ccc3C)c3ccccc3n2)cc1 | -1% | 3% | . | 11µM* | -1% | .
Cc1ccc2oc(-c3cccc(N)c3)nc2c1 | 0.63µM* | 2.3µM* | . | 0.76µM* | 1µM* | .
Nc1nonc1-c1nc2ccccc2n1Cc1c(Cl)cccc1Cl | . | . | . | -2% | . | -14%
O=C(Nc1ccc(NC(=O)c2ccco2)nc1)c1cccnc1 | 2µM* | ? | -1% | 11µM* | 2.2µM* | 11µM*
COC(=O)C1C(=O)c2c([nH]c(C(=O)OC3CCCC3C)c2C)CC1C (centres undefined) | 1.4µM* | 4.6µM* | 0% | 2.4µM* | 1.6µM* | 11µM*
CC(=O)Nc1cccc(-n2nnc(SCC(N)=O)n2)c1 | -1% | -3% | . | 0% | 0% | .

Compound activity: PubChem, National Center for Advancing Translational Sciences (NCATS)
